# Bioassay records deposited in PubChem by National Center for Advancing Translational Sciences (NCATS).
# Compounds with a hit are over-represented: about 18% of the library has one in this group of screens.
# DT40 TDP1 CPT – growth inhibition of DT40 Tdp1-/-;hTDP1 cells with camptothecin (screen for TDP1 inhibitors); chicken DT40 Tdp1-/-;hTDP1 cells + 20 nM CPT, ATP luminescence, 48 h; Potency, µM (titrated, usually from 46.2 µM), without a hit: top-dose activity change, negative = growth inhibition, hits mostly inhibitors; 420,000 compounds, 12% hits; AID 686979; note: potency is the fitted concentration of half-maximal effect; % is set by controls: 0 for no effect and ±100 for the full control effect; nearly all actives have a fitted effect of over 55% in size
#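 Chicken DT40 Tdp1-/- cells complemented with human TDP1, 400 cells/well, exposed to compounds plus 20 nM camptothecin for at least 48 h at 37 C; viability read as ATP content by CellTiter-Glo luminescence.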
# TDP1 block – inhibitors of human tyrosyl-DNA phosphodiesterase TDP1; Q9NUW8; recombinant TDP1, AlphaScreen DNA substrate cleavage; Potency, µM (highest dose often 130 µM), without a hit: at the top dose activity change, negative = inhibition, actives largely listed as inhibitors; 350,000 compounds, 0.28% hits; note: potency is the fitted concentration of half-maximal effect; % is set by controls: 0 for no effect and ±100 for the full control effect; nearly all actives have a fitted effect of over 40% in size
# Target sequence (Q9NUW8 whole entry, looked up): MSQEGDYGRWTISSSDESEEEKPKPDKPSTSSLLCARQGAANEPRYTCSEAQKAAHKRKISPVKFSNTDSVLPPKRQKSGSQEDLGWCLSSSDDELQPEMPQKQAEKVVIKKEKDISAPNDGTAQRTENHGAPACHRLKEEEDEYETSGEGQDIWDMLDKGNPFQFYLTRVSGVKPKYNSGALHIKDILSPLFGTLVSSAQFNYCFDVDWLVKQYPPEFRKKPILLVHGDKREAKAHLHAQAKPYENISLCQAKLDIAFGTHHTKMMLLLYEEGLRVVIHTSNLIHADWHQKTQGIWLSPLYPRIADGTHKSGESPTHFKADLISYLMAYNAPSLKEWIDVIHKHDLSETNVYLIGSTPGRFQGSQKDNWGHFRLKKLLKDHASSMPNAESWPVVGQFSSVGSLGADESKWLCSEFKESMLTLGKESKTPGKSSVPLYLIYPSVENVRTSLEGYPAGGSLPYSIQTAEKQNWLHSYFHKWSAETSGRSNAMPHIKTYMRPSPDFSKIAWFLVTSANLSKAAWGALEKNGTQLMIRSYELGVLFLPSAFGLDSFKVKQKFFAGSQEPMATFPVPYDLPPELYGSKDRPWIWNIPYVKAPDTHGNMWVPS
#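 Enzyme-compound mixtures sat 15 min at room temperature, followed by a 5 min reaction with 15 nM final substrate and 10 min with AlphaScreen beads. Recombinant human Tdp1 was used at 1 nM final.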
# TGFb inhibitor – blocks TGF-b signaling | 410,000 compounds, 1.2% hits | Potency, µM (series often up to 46.1 µM), without a hit: top-dose activity, negative = inhibition, hits mostly inhibitors | HepG2 CAGA-GFP TGF-b/SMAD3 reporter, GFP fluorescence, 18 h; TGF-beta stimulated, 500 pg/mL final; note: potency is the fitted concentration of half-maximal effect; % is set by controls: 0 for no effect and ±100 for the full control effect; nearly all actives have a fitted effect of over 65% in size
#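 HEPG2 CAGA-GFP cells (1000/well, DMEM with 1% FBS) were pre-incubated 2 h at 37 degrees C, given compound by pin tool, then stimulated with TGF-beta at 500 pg/mL final for 18 h before per-cell GFP fluorescence imaging.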
# HepG2 viability – HepG2 cytotoxicity, counter-screen for TGF-b inhibitors. HepG2 CAGA-GFP viability, ATP luminescence, 18 h. Potency, µM (highest dose often 46.1 µM), for the others: at the highest dose activity change, negative = cytotoxicity, actives largely listed as cytotoxic. 410,000 compounds, 0.76% hits. AID 588856; note: potency is the fitted concentration of half-maximal effect
#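 CellTiter-Glo luminescence gave cytotoxicity after 18 hours at 37 degrees C. The cells were HepG2 CAGA-GFP in 1% FBS DMEM, stimulated with 500 pg/mL TGF-beta after compound addition. %Activity was normalised to no-cell wells (complete cell-killing) and DMSO (no toxicity), and curves were fitted and classified.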
# IL1B secr inh – blocks inflammasome-driven IL-1 beta release. THP-1 LPS/ATP IL-1B secretion, AlphaLISA, 16 h; active compounds read low. activity change, % at 57.5 µM. 360,000 compounds, 4.7% hits. AID 743279; in the data active = activity change below about -50%; inconclusive = mostly about -30% to -49%; note: % is set by controls: 0 for no effect and ±100 for the full control effect
#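 THP-1 cells pretreated 1 hr with compounds (up to 57.5 uM final), then stimulated with LPS (250 ng/mL final) plus ATP (1.25 mM final); secreted IL-1B measured by AlphaLISA after 16 hr, decreased signal indicating inhibition.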
# DT40 TDP1 no CPT – qHTS for Inhibitors of human tyrosyl-DNA phosphodiesterase 1 (TDP1): qHTS in cells in absence of CPT | DT40 Tdp1-/- hTDP1 cells, no CPT, ATP luminescence, 48 h | Potency, µM (titrated, usually from 46.2 µM), inactives show top-dose activity change, negative = growth inhibition, actives largely listed as inhibitors | 420,000 compounds, 15% hits | AID 686978, 2013; note: potency is the fitted concentration of half-maximal effect; % is set by controls: 0 for no effect and ±100 for the full control effect; nearly all actives have a fitted effect of over 55% in size
#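 Stably hTDP1-transfected Tdp1-null chicken DT40 cells were treated with library compounds minus camptothecin and grown for at least 48 hr at 37 °C, after which cellular ATP was quantified by luminescence.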
# The depositor's hits bear a star; i = inactive; u = inconclusive; x = not tested or not shown; ! = not active in a repeat; [ ] = remark or other dose. Unless noted, calls come from the whole dose curve; as a rule, active = well fitted curve in the direction sought with a large enough effect; inconclusive = small, poorly fitted or top-dose-only effect, or another doubt; inactive = no such curve, though single readings can be large; an effect the other way counts as inactive or inconclusive.
SMILES,DT40 TDP1 CPT,TDP1 block,TGFb inhibitor,HepG2 viability,IL1B secr inh,DT40 TDP1 no CPT
CCOC(=O)c1cnc2cc(-c3ccc(Cl)cc3)nn2c1-c1ccccc1,u,x,-21%,-15%,x,13µM*
COc1ccc(CNC(=O)C2CCN(S(=O)(=O)c3ccc(Br)s3)CC2)cc1,-13%,3%,-11%,1%,-6,u
O=C(COC(=O)c1cccc(OC(F)F)c1)NCC1CCCO1 (stereo unspecified),16%,1%,0%,-1%,32,25%
CC(C)(C)OC(=O)NC(Cc1ccccc1)C(=O)NCCCC(=O)O (stereo unspecified),-26%,-3%,3%,3%,1,-6%
C=C1C(=O)O[C@@H]2C3OC3(C)CC/C=C(\C)CC[C@@H]12 (stereo partly specified),11µM*,12%[56.1 µM],x,x,x,11µM*
O=C(CN1CCOCC1)N/N=C/C(Br)=C\c1ccccc1,12µM*,2%,-18%,18%,u,10µM*
O=[N+]([O-])O[C@@H]1CO[C@H]2[C@@H]1OC[C@@H]2O,12%,x,x,x,x,-12%
COc1ccc(C2c3c(n(C)c4ccccc34)C(=O)N2CC(=O)Nc2ccccc2Cl)cc1 (stereo unspecified),u,8%,0%,-16%,x,26µM*
CCN(CC)c1ccc(C(=O)Nc2ccccc2)cc1[N+](=O)[O-],-6%,8%,-6%,-4%,-96*,u
O=C(Nc1cc(=O)[nH]c(=O)[nH]1)c1cc(Cl)ccc1Cl,3.3µM*,1%,-13%,2%,59,4.1µM*
COc1ccc(C(=O)C(=O)N2CCN(C(=O)OCc3ccccc3)CC2)cc1,u,x,x,x,-5,u
Cc1cccn2c(=O)c3cc(C(=O)NCc4ccc(F)cc4)c(=N)n(CC4CCCO4)c3nc12 (stereo unspecified),u,4%,-12%,-17%,5,23µM*
CCN(CC)c1ccc(N=Cc2ccc(N(CC)CC)cc2O)cc1,u,13%,-15%,-63%,29,u
CC(C)CNC(=O)c1cccc2c(-c3cccc(C(N)=O)c3)coc12,23µM*,x,-5%,-27%,-19,u
O=c1c2ccccc2nc2c3ccccc3c(NCc3ccccn3)nn12,u,6%,-2%,-14%,u,15µM*
COc1cc(N(C)C)ccc1C=c1c2ccccc2n2c1cc(-c1ccccc1)[n+]2C,0.52µM*,x,3.5µM*,-61%,-100*,0.37µM*
O=C(COC(=O)c1ccc(Cl)cc1Cl)Nc1cccc(S(=O)(=O)NC2=NCCC2)c1,0%,2%,4%,-30%,0,-2%
CCN(CC)CCCNC(=O)Cn1cnc2sc(C)c(S(=O)(=O)N3CCC(C)CC3)c2c1=O,12%,3%,4%,-1%,-2,-2%
Cc1cc(C)c(C(O)c2ncc(-c3ccccc3C)[nH]2)c(C)c1 (stereo unspecified),-30%,x,-9%,-20%,-26,-29%
COc1cc(C(=O)NCC(c2cccs2)N(C)C)cc(Cl)c1OC(C)C (stereo unspecified),u,-5%,-13%,-25%,-6,21µM*
COC(=O)NC(C(=O)OC)(C(=O)OC)c1ccccc1,x,4%,x,x,x,x
Cc1ccccc1-n1ncc2c1CC(C)(C)CC2NC(=O)CCCN1CCCC1=O (stereo unspecified),-7%,3%,-9%,44%,i,u
CCCN(CC(=O)Nc1ccccc1C)C(=O)c1nn(CC)c(=O)c2ccccc12,-7%,1%,2%,0%,7,-11%
O=C(COc1ccc(Cl)cc1)N1CCN(Cc2ccc3c(c2)OCO3)CC1,u,6%[56.1 µM],-6%,-3%,-51*!,u
COC(=O)c1sc(NC(=O)c2c(C)noc2C)nc1C,5%,6%,-16%,1%,-21,4%
SMILES,DT40 TDP1 CPT,TDP1 block,TGFb inhibitor,HepG2 viability,IL1B secr inh,DT40 TDP1 no CPT
COc1ccccc1CCn1c(=O)cnc2cncnc21,4.6µM*,x,x,x,x,5.8µM*
Cn1nc(C(C)(C)C)cc1NC(=O)C1(C)CCN1C(=O)CC(c1ccccc1)c1ccccc1 (stereo unspecified),18µM*,x,-4%,-25%,-20,18µM*
COc1ccc(S(=O)(=O)N2CC=C(c3ccccc3)CC2)cc1OC,u,x,-1%,-21%,4,23µM*
COc1ccccc1C1CN(CC(=O)N2CCC(C(O)c3ccccn3)CC2)Cc2ccccc2O1 (stereo unspecified),-8%[9.04 µM],x,x,x,x,u
CCOC(=O)C1=CCN(S(=O)(=O)c2ccc(C)cc2)C1c1ccc(CC)cc1 (stereo unspecified),u,x,u,1%,0,18µM*
Cc1cc(=O)n(Cc2ccc(Br)cc2F)c2c1c(C)nn2-c1ccccc1,-5%,7%,15%,1%,x,-1%
CCCCCCCCSC1=CC(=O)C(OC)=C(OC)C1=O,1.2µM*,x,10µM*,7.1µM*,0,1µM*
COc1cccc(-c2nc(CSCC(=O)NCCc3ccc(Cl)cc3)c(C)o2)c1,9.2µM*,7%,u,-48%,x,u
CCOc1ccc(S(=O)(=O)Nc2cc(SCC(=O)O)c(O)c3ccccc23)cc1,3.7µM*,x,5µM*,13µM*,94,4.6µM*
CCOc1ccc(Nc2nc(N)nc(CSC(=S)N3CCOCC3)n2)cc1,u,7%,-13%,-18%,u,21µM*
CC1(C(=O)NCc2ccccc2)CN(S(C)(=O)=O)CC(=O)N1Cc1cccc(C(F)(F)F)c1 (stereo unspecified),-3%,x,x,x,-10,-8%
COCC(=O)N1C[C@@H](C)[C@@H](OC)CN(C)C(=O)c2ccc(NC(=O)c3cnccn3)cc2OC[C@H]1C,-5%,x,x,x,-7,-6%
Cc1cc(N2CCCCCC2)nc2ccc(F)cc12,-15%,x,-12%,-3%,26,-10%
Cc1ccc2c(cnn2C(=O)CCCC(=O)NCc2ccc(Cl)cc2)c1,23µM*,x,-21%,-14%,-5,u
O=C(Nc1nc(-c2ccccn2)cs1)c1ccc(Br)s1,1µM*,12%,-28%,-12%,100,0.65µM*
COc1ccccc1C(=O)N(CCN(C)C)c1nc2cc(C)cc(C)c2s1,u,6%,u,-88%,0,26µM*
COc1cccc(CN(C)C(=O)c2cnn(-c3ncc4c(n3)-c3ccccc3CCC4)c2C)c1,18µM*,x,x,x,x,23µM*
